# Measurements taken from PubChem BioAssay (NCI).
# Several values for one entry are separate records, joined by “and”; a condition that tells them apart may be missing. Identical values can stand only once. About 83,000 compounds went through this panel and 20% of them were active in at least one assay; those are over-represented in the sample as a whole.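 Negative percent growth values reflect cell death: -40 means 40% of the cells present at the start died, and -100 means all died.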 Activity calls are given as the source filed them. Rule for the calls: active = growth percent below 10; inactive = the rest.
# Tests used:
# Assay in all cases: NCI-60 one-dose screen, 48 h (100 = growth as untreated, 0 = no growth, -100 = all killed)
# Details in all cases: 10 µM unless noted
# SR leukemia = test system: SR leukemia
# RPMI-8226 leukemia = test system: RPMI-8226 leukemia
# OVCAR-8 ovarian = test system: OVCAR-8 ovarian
# OVCAR-5 ovarian = test system: OVCAR-5 ovarian
# OVCAR-4 ovarian = test system: OVCAR-4 ovarian
# SK-OV-3 ovarian = test system: SK-OV-3 ovarian
# IGROV1 ovarian = test system: IGROV1 ovarian
# OVCAR-3 ovarian = test system: OVCAR-3 ovarian
# HS 578T breast = test system: HS 578T breast
# NCI/ADR-RES ovarian = test system: NCI/ADR-RES ovarian
Structure (SMILES),growth (SR leukemia),growth (RPMI-8226 leukemia),growth (OVCAR-8 ovarian),growth (OVCAR-5 ovarian),growth (OVCAR-4 ovarian),growth (SK-OV-3 ovarian),growth (IGROV1 ovarian),growth (OVCAR-3 ovarian),growth (HS 578T breast),growth (NCI/ADR-RES ovarian)
CC(C)C(=O)Nc1ccc([N+](=O)[O-])c(C(F)(F)F)c1,76.4% (inactive) and 88.4% (inactive),63.9% (inactive),101% (inactive) and 56.1% (inactive),90.4% (inactive),83.1% (inactive) and 92.5% (inactive),80.2% (inactive) and 99.6% (inactive),94.5% (inactive) and 5.73% (active),86.3% (inactive) and 98.2% (inactive),101% (inactive) and 85.4% (inactive),86.2% (inactive) and 96% (inactive)
CN1CCN(Cc2occc(=O)c2O)CCN(C)CCN(Cc2occc(=O)c2O)CC1,79.5% (inactive) and 31.1% (inactive),97.2% (inactive) and 29.5% (inactive),98.8% (inactive) and 64.2% (inactive),104% (inactive) and 72.1% (inactive),102% (inactive) and 77% (inactive),91% (inactive) and 49.5% (inactive),96.3% (inactive) and 54% (inactive),117% (inactive) and 28.6% (inactive),90.4% (inactive) and 84.2% (inactive),105% (inactive) and 78.7% (inactive)
Clc1ccc(SSc2ccc(Cl)cc2)cc1,104% (inactive),102% (inactive) and 58.2% (inactive),97.6% (inactive) and 86% (inactive),93.9% (inactive) and 119% (inactive),103% (inactive) and 84.9% (inactive),106% (inactive) and 125% (inactive),102% (inactive) and 83.4% (inactive),101% (inactive) and 110% (inactive),97.9% (inactive) and 93.4% (inactive),99.2% (inactive) and 81.8% (inactive)
O=[N+]([O-])c1ccc(Oc2ccccc2)cc1,89.7% (inactive) and 102% (inactive),79% (inactive) and 93.9% (inactive),109% (inactive) and 103% (inactive),96.1% (inactive) and 97.3% (inactive),113% (inactive) and 121% (inactive),109% (inactive) and 103% (inactive),84.4% (inactive) and 104% (inactive),111% (inactive),100% (inactive),96.2% (inactive) and 107% (inactive)
CCOC(=O)Nc1nc2ccccc2[nH]1,98.9% (inactive),97.3% (inactive) and -1.09% (active),97.7% (inactive) and 50.6% (inactive),109% (inactive) and 58.4% (inactive),111% (inactive) and 83% (inactive),103% (inactive) and 31.1% (inactive),114% (inactive) and 39.3% (inactive),122% (inactive) and 1.16% (active),11.2% (inactive),104% (inactive) and 3.49% (active)
CN(C)c1ccc(C(Cc2ccc3ccccc3n2)Cc2ccc3ccccc3n2)cc1,39.5% (inactive) and 71% (inactive),25.4% (inactive) and 51.4% (inactive),46.5% (inactive) and 91.9% (inactive),58.7% (inactive) and 88.9% (inactive),45.5% (inactive) and 79.8% (inactive),77.5% (inactive) and 99.6% (inactive),36% (inactive) and 90.3% (inactive),55.2% (inactive) and 79.8% (inactive),70% (inactive) and 93% (inactive),37.5% (inactive) and 76.3% (inactive)
CC1=C(/C=C/C(C)=C/C=C/C(C)=C/C(=O)O)C(C)(C)CCC1,68.5% (inactive) and 87.1% (inactive) and 68.1% (inactive),31.4% (inactive) and 4.62% (active) and 31.1% (inactive),87% (inactive) and 89.2% (inactive),120% (inactive) and 110% (inactive),86.9% (inactive) and 92% (inactive) and 85% (inactive),72% (inactive) and 90.2% (inactive) and 101% (inactive),99.5% (inactive) and 96% (inactive) and 75.9% (inactive),88.2% (inactive) and 95% (inactive) and 107% (inactive),77.1% (inactive) and 97.4% (inactive) and 75.8% (inactive),90.9% (inactive) and 95% (inactive)
Cc1cc(O)c(C(C)C)cc1N,97.1% (inactive) and 115% (inactive),84.3% (inactive) and 92.6% (inactive),99.3% (inactive) and 106% (inactive),101% (inactive) and 103% (inactive),84.5% (inactive),100% (inactive),103% (inactive) and 114% (inactive),76.6% (inactive) and 116% (inactive),120% (inactive) and 99.7% (inactive),102% (inactive) and 98.8% (inactive)
O=C(/C=C\c1ccnc2ccccc12)c1ccc([N+](=O)[O-])cc1,6.51% (active),31.1% (inactive) and -26.4% (active),99.1% (inactive) and 73.5% (inactive),89.4% (inactive) and 96.3% (inactive),85.3% (inactive) and 63.1% (inactive),95% (inactive) and 89.6% (inactive),108% (inactive) and 92.9% (inactive),100% (inactive) and 87.8% (inactive),107% (inactive) and 88.6% (inactive),81.6% (inactive) and 67.4% (inactive)
O=C1c2ccccc2C(=O)N1/N=C/c1ccc2c(c1)OCO2,82% (inactive),88.5% (inactive),100% (inactive),93.1% (inactive),113% (inactive),97.5% (inactive),101% (inactive),108% (inactive),78.7% (inactive),110% (inactive)
O=C(O)CN(CCN(CC(=O)O)CC(=O)O)CCN(CC(=O)O)CC(=O)O,-21% (active) and 105% (inactive) and 101% (inactive),14.4% (inactive) and 102% (inactive) and 101% (inactive),-15.6% (active) and 97.9% (inactive) and 99.4% (inactive),89.8% (inactive) and 109% (inactive),20.2% (inactive) and 105% (inactive) and 100% (inactive),0.709% (active) and 105% (inactive) and 108% (inactive),15% (inactive),-17.3% (active) and 110% (inactive) and 108% (inactive),7.28% (active) and 134% (inactive),-37.7% (active) and 110% (inactive) and 113% (inactive)
CC(=O)Nc1ccc2cc3ccc(NC(C)=O)cc3nc2c1,72.3% (inactive),54.5% (inactive) and 94.8% (inactive),88.7% (inactive) and 85.6% (inactive),89.2% (inactive) and 63.4% (inactive),87.1% (inactive) and 98.3% (inactive),-13.4% (active) and 67.8% (inactive),85.8% (inactive) and 101% (inactive),85.8% (inactive) and 99.2% (inactive),84.3% (inactive) and 87.3% (inactive),99.9% (inactive) and 97.7% (inactive)
CNc1ccc2nc3ccc(=[N+](C)C)cc-3sc2c1,20.3% (inactive) and 28.5% (inactive),21.3% (inactive) and 8.61% (active),-15.7% (active) and -26.8% (active),-8.49% (active) and -6.9% (active),-14.7% (active),35.2% (inactive) and 18.6% (inactive),3.81% (active) and -25.6% (active),-7.57% (active) and -9.51% (active),-15% (active) and 20.2% (inactive),2.25% (active) and 1.64% (active)
CCC(O)c1ccccc1 (stereo not given),100% (inactive) and 94.1% (inactive),192% (inactive),101% (inactive) and 96.1% (inactive),106% (inactive) and 108% (inactive),103% (inactive) and 107% (inactive),121% (inactive) and 105% (inactive),109% (inactive) and 108% (inactive),112% (inactive) and 109% (inactive),81.8% (inactive) and 93.6% (inactive),112% (inactive) and 118% (inactive)
